Measured values taken from the supplement of paper PMC4840960.

test system: E18 rat cortical neuron-glia co-culture; test: myelination (MBP fiber length per Olig2+ nucleus), % of 1 µM DAPT response (DMSO = 0) (% of DAPT); higher = more myelination, active = 50 or more; settings: 5 µM; treatment time: 8 days (DIV5-DIV13)
In short: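 Library compounds at 1 or 5 µM in myelination medium were applied from DIV5 to DIV13 to papain-dissociated E18 rat cortical co-cultures seeded at 20,000 cells/well on poly-d-lysine/laminin 96-well plates. Fixed cells (4 % paraformaldehyde) were immunostained for MBP and Olig2 with DAPI, and four 10X fields were analysed in each duplicate well. Continuous straight MBP fiber length per Olig2+ nucleus was set to 0 for 0.1 % DMSO and to 100 for a 1 µM positive control.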

SMILES | myelination
CC(C)[C@H]1CC[C@H](C(=O)N[C@H](Cc2ccccc2)C(=O)O)CC1 [Nateglinide] | -10.9 (inactive)
O=c1[nH]c(=O)n([C@H]2C[C@H](O)[C@@H](CO)O2)cc1F [Floxuridine] | 367 (active)
COc1ccccc1OCC(O)CN1CCN(CC(=O)Nc2c(C)cccc2C)CC1 (stereo not given) [Ranolazine] | -22.5 (inactive)
OC(CCN1CCCCC1)(c1ccccc1)C1CCCCC1 (stereo not given) [Trihexyphenidyl] | -15.2 (inactive)
CC(=O)O[C@]1(C(C)=O)CC[C@H]2[C@@H]3C[C@H](C)C4=CC(=O)CC[C@]4(C)[C@H]3CC[C@@]21C [Medroxyprogesterone acetate] | -11.3 (inactive)
CC(=O)Oc1ccccc1C(=O)Nc1ncc([N+](=O)[O-])s1 [Nitazoxanide] | 91.6 (active)
C=C[C@H]1CN2CC[C@H]1C[C@H]2[C@H](O)c1ccnc2ccc(OC)cc12 [Quinine] | -11.3 (inactive)
C[C@H]1O[C@@H](O[C@H]2[C@@H](O)C[C@H](O[C@H]3[C@@H](O)C[C@H](O[C@H]4CC[C@@]5(C)[C@H](CC[C@@H]6[C@@H]5C[C@@H](O)[C@]5(C)[C@@H](C7=CC(=O)OC7)CC[C@]65O)C4)O[C@@H]3C)O[C@@H]2C)C[C@H](O)[C@@H]1O [Digoxin] | 68.2
CN(C)CCC=C1c2ccccc2COc2ccccc21 [Doxepin] | -4.42 (inactive)
C[C@H](N[C@@H](CCc1ccccc1)C(=O)O)C(=O)N1CCC[C@H]1C(=O)O [Enalaprilat] | -9.9 (inactive)
COc1ccc(/C=C/C(=O)Nc2ccccc2C(=O)O)cc1OC [Tranilast] | -4.27 (inactive)
CNC(=N)NCCC[C@H](N)C(=O)O | -9.76 (inactive)
NS(=O)(=O)c1cc2c(cc1C(F)(F)F)NC(Cc1ccccc1)NS2(=O)=O (stereo not given) [Bendroflumethiazide] | -27.7 (inactive)
COCCOC(=O)C1=C(C)NC(C)=C(C(=O)OC(C)C)C1c1cccc([N+](=O)[O-])c1 (stereo not given) [Nimodipine] | -24.9 (inactive)
CC(=O)OCC(=O)[C@@]1(O)CC[C@H]2[C@@H]3CCC4=CC(=O)CC[C@]4(C)[C@H]3C(=O)C[C@@]21C [Cortisone acetate] | -20.1 (inactive)
